# In PubChem BioAssay (EPA / NIEHS):
# Where “and” joins values, the source holds several entries; their conditions need not be identical. Equal values may be shown once. A structure can be active in one record and inactive in another. Calls of active or inactive are those of the source. How the source made its calls: active means hit-call score of the fitted dose curve at least 0.9, where 1 is the maximum; inactive means score below 0.9.
# Assay: BSK_MyoF_SRB: Viability Assessment in the BioMAP Diversity Plus: MyoF Assay (AID 2284267)
# Settings: primary human lung fibroblasts
# Procedure: BSK_MyoF is a cell-based, multiplexed-readout assay that uses lung fibroblasts, […], with measurements taken at 24 hours after chemical dosing in a microplate: 96-well plate.BSK_MyoF_SRB is an assay component measured in the BSK_MyoF assay. It measures 0.1% sulforhodamine related to cell death using Sulforhodamine staining technology.Data from the assay component BSK_MyoF_SRB was analyzed at the endpoint, BSK_MyoF_SRB, in the positive analysis fitting direction relative to DMSO as the negative control and baseline of activity. Using a type of viability reporter, gain or loss-of-signal activity can be used to understand protein changes. To generalize the intended target to other relatable targets, this assay endpoint is annotated to the 'cell morphology' intended target family, where the subfamily is 'cell conformation'.
# The levels of cell surface (or secreted, indicated by the prefix "s") biomarker endpoints were measured by ELISA. Overt cytotoxicity to cells in confluent adherent cultures (all systems other than the BT system) was assessed by measuring total protein levels using sulforhodamine B (SRB) staining in parallel cultures at the time of biomarker measurements, indicated as SRB endpoints. For proliferation assays for adherent cell types, individual cell types are cultured at sub-confluence and relative cell numbers quantified by SRB staining at time points optimized for each system (48 h: 3C and CASM3C systems; 72 h: BT and HDF3CGF systems; 96 h: SAg system). SRB was performed by staining cells with 0.1% SRB after fixation with 10% TCA and reading wells at 560 nm.Viability and proliferation of PBMC (T cells) was quantified by Alamar Blue reduction for the SAg and BT systems. For PBMC viability (referred to as PBMC Cytotoxicity within the assay endpoint names), cells were plated (75,000/well in a 96-well plate) and then chemical samples added for 1 h before addition of activators, SEB and TSST-1 (20 ng/mL final concentration each). Cells were incubated for 90 h. Then, Alamar Blue (20 uL/well) (Invitrogen, Cat DAL1100) was added for 6 h, and the plates were read with a fluorescence microplate reader at 546/580 nm (excitation/emission). For PBMC proliferation, cells were plated and activated as above but incubated for only 16 h prior to addition of Alamar Blue. Plates were read after 6 h.
Structure (SMILES),outcome,AC50
O=C(O)C=C(C(F)(F)F)C(F)(F)F,inactive,
OCC(F)(F)C(F)(F)C(F)(F)C(F)(F)C(F)(F)C(F)(F)F,inactive,49.5 µM (active)
O=S(=O)(O)C(F)(F)C(F)(F)C(F)(F)C(F)(F)C(F)(F)C(F)(F)C(F)(F)F,inactive,
Nc1ccc([N+](=O)[O-])cc1O,inactive,
FC(F)(F)C(F)(F)C(F)(F)C(F)(F)C(F)(F)C(F)(F)CC1CO1 (stereo not given),inactive,
O=P(O)(O)OCCC(F)(F)C(F)(F)C(F)(F)C(F)(F)C(F)(F)C(F)(F)F,inactive,
C#C[C@]1(O)CC[C@H]2[C@@H]3CCc4cc(OC)ccc4[C@H]3CC[C@@]21C,inactive,
CCCCOCCOCCOC(=O)CCCCC(=O)OCCOCCOCCCC,inactive,
COC(=O)CCC(F)(F)C(F)(F)C(F)(F)C(F)(F)F,inactive,
FC(F)(F)C(F)(F)CNCC(F)(F)C(F)(F)F,inactive,
OCC(F)(F)C(F)(F)C(F)(F)F,inactive,
Oc1ccc(Nc2ccccc2)cc1,inactive,
O=C(O)C(F)(F)C(F)(F)C(F)(F)C(F)(F)F,inactive,
C=C(C)C(=O)OCCC(F)(F)C(F)(F)C(F)(F)C(F)(F)C(F)(C(F)(F)F)C(F)(F)F,inactive,
FC(F)(F)C(F)(F)C(F)(F)C(F)(F)C(F)(F)C(F)(F)CCS,inactive,
C=C(C)C(=O)OCC(F)(F)C(F)(F)C(F)(F)F,inactive,
FC1CC(F)(F)C(F)(F)C1(F)F (stereo not given),inactive,
C=CC(=O)OCC(F)(F)C(F)(F)C(F)(F)C(F)(F)COC(=O)C=C,,17.1 µM (active) and 18.2 µM (active)
CC(CCl)OP(=O)(OC(C)CCl)OC(C)CCl (stereo not given),inactive,
CCCCCCCCC(F)(F)C(F)(F)C(F)(F)C(F)(F)C(F)(F)C(F)(F)F,inactive,

Structure (SMILES),outcome,AC50
O=C(O)C(F)(OC(F)(F)C(F)(OC(F)(F)C(F)(F)C(F)(F)F)C(F)(F)F)C(F)(F)F (stereo not given),inactive,
O=C(Cl)C(F)(F)C(F)(F)C(F)(F)C(F)(F)C(F)(F)C(F)(F)C(F)(F)C(F)(F)F,,26 µM (active) and 21.7 µM (active) and 20.3 µM (active)
N=C(N)C(F)(F)C(F)(F)C(F)(F)C(F)(F)C(F)(F)C(F)(F)C(F)(F)F,inactive,
FC(F)(I)C(F)(F)C(F)(F)C(F)(F)I,,46.5 µM (active) and 53 µM (active) and 53.4 µM (active)
FC(F)(F)C(F)(F)C(F)(F)C(F)(F)C(F)(F)C(F)(F)C(F)(F)C(F)(F)F,inactive,
CC(C)(C)C(=O)CC(=O)C(F)(F)C(F)(F)C(F)(F)F,inactive,
CCCCCCCCCCCCCCCC[N+](C)(C)Cc1ccccc1,,5.13 µM (active)
O[Si](c1ccccc1)(c1ccccc1)c1ccccc1,,23.8 µM (active)
FC(F)(Br)C(F)(F)C(F)(F)C(F)(F)C(F)(F)C(F)(F)Br,inactive,
O=C(O)C(F)(OC(F)(F)C(F)(OC(F)(F)C(F)(OC(F)(F)C(F)(F)C(F)(F)F)C(F)(F)F)C(F)(F)F)C(F)(F)F (stereo not given),inactive,
CCc1ccc(C(c2ccc(CC)cc2)C(Cl)Cl)cc1,,25.7 µM (active)
CCCCNc1ccccc1,inactive,
C=CC(F)(F)C(F)(F)C(F)(F)C(F)(F)C(F)(F)C(F)(F)C(F)(F)C(F)(F)C=C,inactive,
O=C(O)C(F)(F)C(F)(F)C(F)(F)C(F)(F)C(F)(F)C(F)(F)C(F)(F)C(F)(F)Cl,,30.9 µM (active) and 35.5 µM (active)
CO[Si](OC)(c1ccccc1)c1ccccc1,,29.4 µM (active)
OCC(F)(F)C(F)(F)C(F)(F)C(F)(F)C(F)(F)C(F)F,inactive,
O=C(O)C(F)(F)C(F)(F)OC(F)(F)F,inactive,
C=CC/C=C/C/C=C/C/C=C/C,inactive,
OCCCC(F)(F)C(F)(F)C(F)(F)F,inactive,
